This is a sample that favours compounds with a hit; in the whole collection about 7.3% have one here.
SNCA viab count: reduces viability of HEK-293 SNCA reporter cells | HEK-293-SNCA-luc viability, GF-AFC fluorescence, 24 h | Potency, µM (highest dose often 57.1 µM), for the others: at the highest dose activity change, negative = cytotoxicity, actives largely listed as cytotoxic | 150,000 compounds, 0.12% hits | AID 1671193;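 note: potency is the fitted concentration of half-maximal effect; 0% = DMSO-treated cells and -100% = medium-only wells without cells; nearly all actives have a fitted effect of over 30% in size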
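Cytotoxicity counterscreen: after 24 h compound treatment of genome-edited SNCA-luciferase HEK-293 cells, live-cell protease substrate GF-AFC read by fluorescence after 30 min; activity scaled between DMSO (0%) and medium-only (-100%), curves Hill-fitted.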
SNCA expr inh: inhibitors of alpha-synuclein (SNCA) gene expression | HEK-293 SNCA-luciferase knock-in, luminescence, 24 h | 140,000 compounds, 0.17% hits | Potency, µM (highest dose often 57.2 µM), for inactives: at the highest dose activity change, negative = inhibition, actives largely listed as inhibitors;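 note: potency is the fitted concentration of half-maximal effect; plate controls were DMSO cells for no effect and cell-free wells for full effect; nearly all actives have a fitted effect of over 45% in size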
FLuc inh: inhibitors of firefly (Photinus pyralis) luciferase; P08659; purified P. pyralis luciferase, luminescence, biochemical; Potency, µM (top dose mostly 115 µM), most hits filed as inhibitors; 76,000 compounds, 2.5% hits; AID 1347043; note: potency is the fitted concentration of half-maximal effect; nearly all actives have a fitted effect of over 65% in size
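FLuc 10nM, D-luciferin 10uM, ATP 10uM, Mg acetate 10mM, Tris acetate pH 7.5, Tween/BSA; cpd qHTS; enzyme added last; CCD luminescence.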
HEK293 tox: cytotoxic compounds in HEK 293 cells. HEK 293 viability, ATP luminescence (CellTiter-Glo), 48-72 h. Potency, µM (doses to about 115 µM), inactives show top-dose activity change, negative = cytotoxicity, most hits filed as inhibitors. 94,000 compounds, 6.6% hits. AID 1345083; note: potency is the fitted concentration of half-maximal effect; nearly all actives have a fitted effect of over 60% in size
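Viability of HEK 293 cells, plated at 250 cells/well, was judged by cellular ATP after compound treatment for 48 or 72 hr. Luminescence was imaged 10 min after CellTiter-Glo addition at room temperature.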
IP6K1 inhibitor: blocks human inositol hexakisphosphate kinase 1. activity change, % (series mostly up to about 58 µM). AID 1645851. 140,000 compounds, 0.81% hits. IP6K1 kinase, ADP-Glo luminescence, 2 h; active compounds read low; in the data active = activity change below about -25%
Target sequence (Q92551 whole entry, looked up): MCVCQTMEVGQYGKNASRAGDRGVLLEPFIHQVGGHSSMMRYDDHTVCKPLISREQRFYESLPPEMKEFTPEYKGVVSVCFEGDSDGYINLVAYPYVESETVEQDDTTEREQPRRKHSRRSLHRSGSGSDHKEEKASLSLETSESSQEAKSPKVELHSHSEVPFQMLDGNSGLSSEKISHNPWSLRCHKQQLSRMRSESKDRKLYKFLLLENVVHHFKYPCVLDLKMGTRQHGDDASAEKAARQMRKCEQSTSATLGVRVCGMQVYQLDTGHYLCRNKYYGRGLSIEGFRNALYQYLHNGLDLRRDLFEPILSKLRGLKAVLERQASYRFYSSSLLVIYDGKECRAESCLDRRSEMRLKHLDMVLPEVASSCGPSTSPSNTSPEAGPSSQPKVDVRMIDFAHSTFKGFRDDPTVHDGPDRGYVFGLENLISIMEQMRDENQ
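ADP-Glo luminescence measures ADP made by human IP6K1 during a 2 h RT reaction with ATP/IP6 (mix at 1.3 mM/130 uM); top library doses 57.5 and 19.1 uM final.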
NIH3T3 tox: NIH 3T3 cell cytotoxicity; NIH 3T3 viability, CellTiter-Glo ATP luminescence, 48-72 h; Potency, µM (series often up to 96.7 µM), for inactives: at the highest dose activity change, negative = cytotoxicity, actives largely listed as inhibitors; 94,000 compounds, 4.3% hits; note: potency is the fitted concentration of half-maximal effect; nearly all actives have a fitted effect of over 55% in size
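Cells were seeded at 400 per well, treated with pin-transferred compound, and kept 48 or 72 hr at 37 °C before CellTiter-Glo addition and luminescence imaging of cellular ATP.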
The depositor's hits bear a star; i = inactive; ? = inconclusive; · = not tested or not shown; [ ] = dose if it differs, or a comment. Unless noted, calls come from the whole dose curve; as a rule, active = well fitted curve in the direction sought with a large enough effect; inconclusive = small, poorly fitted or top-dose-only effect, or another doubt; inactive = no such curve, though single readings can be large; an effect the other way counts as inactive or inconclusive. Unless noted, % is set by controls: 0 for no effect and ±100 for the full control effect.

SMILES	SNCA viab count	SNCA expr inh	FLuc inh	HEK293 tox	IP6K1 inhibitor	NIH3T3 tox
O=C(c1cnccn1)N1CCC(c2nc(C3CC3)no2)C1 (configuration not stated)	17%	27%	i	-4%	6	i
CN1CCN(C(=O)c2ccc3nnc(-c4ccc(OC(F)(F)F)cc4)n3c2)CC1	-3%	-15%	·	0%	4	-11%
Cc1ccc(Nc2ccnc(N3CCCN([S+](=O)([O-])c4cccs4)C3)n2)cc1	6%[12.5 µM]	10%	·	25µM*	-15	?
Cn1ncc2c(NCc3ccccc3Cl)nc(NCCO)nc21	0%	25%	·	·	-18	·
COc1ccc(-c2cc(N3CCCC(NC(=O)c4ccc(OC)c(F)c4)C3)n[nH]2)cc1 (configuration not stated)	?	-2%	?	40µM*	1	?
Fc1ccc2nc(CO[C@H]3CN(Cc4cnc5ccccc5c4)C[C@H]3F)[nH]c2c1	-15%[87.6 µM]	-17%[87.6 µM]	i	71µM*	8	?
CC(C)C1=NOC2(CCCN(C(=O)c3ccc4c(c3)OCO4)C2)C1 (configuration not stated)	-14%	20%	·	i	-7	4%
CN(C)c1cccc(NC(=O)c2ccnc(-c3nnc4ccc(N5CCOCC5)nn34)c2)c1	9%	28%	i	-28%	-21	?
Cn1c(C(=O)N2CCc3c(n(Cc4cccnc4)n(-c4ccccc4)c3=O)C2)cc2ccccc21	1%	-4%	i	1%	20	28µM*
COc1ccc(F)cc1S(=O)(=O)N1CCCN(C(=O)C2CC2)c2ccccc21	-6%	-1%	i	?	2	-28%
Cc1nc(Cn2nc(C3CCCNC3)n(-c3ccccc3)c2=O)cs1 (configuration not stated)	2%	?	i	-5%	12	-16%
O=C(NCCCn1ccnc1)c1nc(-c2ccccc2)cc2[nH]ccc12	-22%[87.6 µM]	6%[87.6 µM]	i	?	28	?
Cc1ccc2c(=O)cc(C(=O)NCc3ccccc3)oc2c1	-21%	-2%	·	·	-14	·
NCc1ccc(-c2cc(C(F)(F)F)ccc2Cl)cc1	-27%	-23%	·	28µM*	-9	25µM*
Cc1c(Cl)cccc1NC(=O)c1cnc(-c2ccccc2)nc1-c1ccncc1	-13%	1%	i	?	28	35µM*
O=C(NCc1ccc(F)cc1)c1nc(-c2cccnc2)c2ccccn12	-18%	0%	·	?	-6	?
COc1cccc(-c2cc(C3CCN(C(=O)Nc4ccccc4C(F)(F)F)CC3)[nH]n2)c1	-5%	?	i	22µM*	0	32µM*
COC(=O)c1ccc2nc(CO[C@H]3CN(Cc4ccc5ccccc5n4)C[C@H]3F)[nH]c2c1	-19%[87.6 µM]	38%[87.6 µM]	?	100µM*	0	?
Cc1cc(=O)n(CC(=O)Nc2cc(Cl)ccc2C)c(N(C)Cc2ccccc2)n1	0%	-17%	i	25µM*	26	?
O=C(NCc1cccc(F)c1)C1CCCCN1Cc1ccc(-c2cccs2)cc1 (configuration not stated)	0%[12.5 µM]	4%	·	20µM*	-7	28µM*
O=C(O)CCn1ncc2cc(OCC3CCN(C(=O)Oc4ccccc4Cl)CC3)ccc21	2%	-11%	?	-25%	-8	18µM*
COc1ccc(-c2cc3c(ccn3C)c(C(=O)NCc3cccnc3)n2)cc1OC	-20%[87.6 µM]	60%[87.6 µM]	?	?	0	?
CCCC(=O)N1CCN(C2CCN(CCC(C)C)C2=O)CC1 (configuration not stated)	4%	-13%	i	i	-1	-1%
Cc1ccc(OCCSc2nc3ccccc3n2CC(=O)N2CCCCC2)c(C)c1	14µM*	-8%	·	·	19	·
O=C1OCC2=C1C(c1ccc(Cl)cc1)NC(=O)N2CC(=O)N1CCC(Cc2ccccc2)CC1 (configuration not stated)	-29%	?	i	28µM*	1	?
SMILES	SNCA viab count	SNCA expr inh	FLuc inh	HEK293 tox	IP6K1 inhibitor	NIH3T3 tox
Cc1ccc(OCc2nc(C3CN(C(=O)Cc4ccsc4)C3)no2)cc1	6%	5%	i	89µM*	0	?
Fc1ccc(CN2CCOC[C@H]2c2ncc(-c3cccc(Cl)c3)[nH]2)cc1	-20%[87.6 µM]	?	i	?	3	71µM*
O=C1NC2(CCCN(Cc3ccc(OC(F)(F)F)cc3)C2)COc2ccccc21 (configuration not stated)	7%	3%	i	?	8	?
CNC(=O)CCn1ncc2cc(OCc3ccccc3-c3ccccc3Cl)ccc21	-20%[87.6 µM]	?	i	?	-7	?
Cc1cc(C)cc(-c2ccc(CN)cc2)c1	?	?	·	28µM*	-13	?
O=C(CCC1CCCC1)N1CCC(c2noc(COc3ccc(F)cc3)n2)C1 (configuration not stated)	-2%	-18%	i	45µM*	9	?
O=C1Nc2ccccc2CN(Cc2ccc(Cl)cc2)C12CCNC2 (configuration not stated)	-8%	-4%	·	50µM*	-20	?
CN1CC2(CCCN(CC3CC3)C2)c2cc(C(=O)NCCOc3ccccc3)ccc21 (configuration not stated)	4%[87.6 µM]	-29%[87.6 µM]	i	100µM*	-3	79µM*
Cc1ccncc1-c1c(C)nn2c1N(Cc1ccc(C(=O)O)cc1)CCC2	9%[87.6 µM]	?	i	?	18	?
COc1ccc(-c2ccc(C(=O)NCC(F)(F)F)cc2)nn1	·	·	·	-6%[172 µM]	2	-27%[138 µM]
COc1cc(CN(C)C(=O)c2c(C)noc2-c2ccc(C(C)(C)C)cc2)cc(OC)c1OC	4%	-9%	i	40µM*	-3	?
COc1ccc(Nc2cnc3ccc(-c4ccc(OC)c(OC)c4)nn23)cn1	-10%[87.6 µM]	5%[87.6 µM]	?	63µM*	-9	32µM*
Cc1nn2c(c1-c1ccccc1-c1ccccc1)N(C(=O)Cc1ccccn1)CCC2	-2%[87.6 µM]	-20%[87.6 µM]	i	?	21	-4%[138 µM]

High-throughput results deposited in PubChem by National Center for Advancing Translational Sciences (NCATS).
